# Screening results from PubChem BioAssay.
# G9a inh: qHTS Assay for Inhibitors of Histone Lysine Methyltransferase G9a | Histone-lysine N-methyltransferase EHMT2 (Homo sapiens), Q96KQ7 | G9a H3K9 monomethylation, AlphaScreen, 2 h | Potency, µM (highest dose often 102 µM), inactives show top-dose activity, negative = inhibition, actives largely listed as inhibitors | actives 8.8% (n = 350,000) | AID 504332, 2011; note: potency is the fitted concentration of half-maximal effect; % is set by controls: 0 for no effect and ±100 for the full control effect; nearly all actives have a fitted effect of over 75% in size
#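 G9a (20 nM) was preincubated 15 min with compound, then reacted 2 h at room temperature with 500 nM biotin-H3K9 peptide and 20 µM SAM. Monomethyl-H3K9 detected by AlphaScreen using anti-H3K9me1 antibody.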
# HP1b chromo inh: HTS for Inhibitors of HP1-beta Chromodomain Interactions with Methylated Histone Tails | Chromobox protein homolog 1 (Homo sapiens), P83916 | AlphaScreen HP1-beta / biotin-H3K9me3 peptide binding | Potency, µM (top dose mostly 114 µM), inactives show at the highest dose activity change, negative = inhibition, hits mostly inhibitors | actives 0.56% (n = 390,000); note: potency is the fitted concentration of half-maximal effect; nearly all actives have a fitted effect of over 70% in size
#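 AlphaScreen: HP1-beta (50 nM) preformed 30 min with biotin-H3(1-18)K9me3 peptide (50 nM) in PBS pH 7.4, 0.01% Tween-20. Compound added for 30 min at RT, then streptavidin donor/nickel chelate acceptor beads (10 ug/mL) for 30 min.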
# CtBP-E1A inh: qHTS Assay for Inhibitors of the CtBP/E1A Interaction. CtBP / adenovirus E1A interaction (AlphaScreen). AlphaScreen GST-E1A/His-CtBP binding, 1536-well; hits give low values. activity change, % (no concentration beside the values). actives 0.49% (n = 340,000). AID 651724, 2012; in the data active = activity change below about -65%; inconclusive = mostly about -30% to -63%; note: % is set by controls: 0 for no effect and ±100 for the full control effect
#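 GST-E1A and His-tagged CtBP (125 nM each as 5X stock) were preincubated with pin-transferred compound for 2 h at 37 °C in the dark, then glutathione donor and nickel acceptor beads were added for 1 h before AlphaScreen reading.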
# Six1-Eya2 blk: qHTS Assay for Inhibitors of the Six1/Eya2 Interaction; actives 0.56% (n = 360,000); Homeobox protein SIX1 (Homo sapiens) + Protein phosphatase EYA2 (Homo sapiens), …; activity change, % (no concentration beside the values); AID 651725, 2012; AlphaScreen GST-Six1/His-Eya2 binding, biochemical; hits give low values; in the data active = activity change below about -65%; inconclusive = mostly about -30% to -63%; note: % is set by controls: 0 for no effect and ±100 for the full control effect
#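 Six1/Eya2 binding was read as AlphaScreen signal after compounds were pinned into GST-Six1 plus His-tagged Eya2 (5X stock 250/500 nM) in pH 8.0 Tris/NaCl/TCEP buffer, beads added, then incubated 1 h, 37 C, dark.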
# BAZ2B block: qHTS Assay for Inhibitors of BAZ2B; AID 504333, 2011; actives 4.4% (n = 360,000); Potency, µM (titrated, usually from 114 µM), for the others: top-dose activity change, negative = inhibition, actives largely listed as inhibitors; AlphaScreen BAZ2B-H3K14Ac peptide displacement; Bromodomain adjacent to zinc finger domain protein 2B (Homo sapiens), Q9UIF8; note: potency is the fitted concentration of half-maximal effect; % is set by controls: 0 for no effect and ±100 for the full control effect; nearly all actives have a fitted effect of over 60% in size
#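 AlphaScreen displacement of biotin-H3(5-23)K14Ac peptide (50 nM final) from BAZ2B (50 nM final) in PBS pH 7.4, 0.01% Tween-20; complex preformed 30 min RT, then compounds (top 110 uM) 30 min RT, beads 20 min dark.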
# JMJD2A Tudor inh: qHTS Assay for Inhibitors of JMJD2A-Tudor Domain. AID 504339, 2011. Potency, µM (doses to about 114 µM), for inactives: top-dose activity change, negative = inhibition, hits mostly inhibitors. actives 4.4% (n = 390,000). AlphaScreen JMJD2A-Tudor / H3K4me3 peptide binding. Lysine-specific demethylase 4A (Homo sapiens), O75164; note: potency is the fitted concentration of half-maximal effect; % is set by controls: 0 for no effect and ±100 for the full control effect; nearly all actives have a fitted effect of over 50% in size
# * = called active by the depositor; ? = inconclusive; nt = not tested or not shown; ! = repeats disagree; [ ] = dose if it differs, or a comment. An excerpt weighted towards active compounds, which were near 10% of everything screened. Unless noted, calls come from the whole dose curve; as a rule, active = well fitted inhibition curve with a large enough effect; inconclusive = small, poorly fitted or top-dose-only effect; inactive = no such curve, though single readings can be large or run the other way.
SMILES,G9a inh,HP1b chromo inh,CtBP-E1A inh,Six1-Eya2 blk,BAZ2B block,JMJD2A Tudor inh
CCOC(=O)C1=C(c2ccccc2)c2cc(OC)ccc2OC1C(=O)OCC (stereo not given),58%,nt,nt,nt,nt,nt
COc1ccc(Cl)cc1-c1cc(C(=O)Nc2ccc(Br)cc2)[nH]n1,nt,nt,1,6,nt,nt
Cc1cccc(C(=O)N2CCNC(=O)C2CC(=O)Nc2ccc(F)cc2)c1 (stereo not given),3%[59 µM],34%,nt,nt,-2%,4%
COc1ccc(CNCC(O)COCc2cccs2)cc1 (stereo not given),?,-56%,9,0,?,1.6µM*
COc1cc(-c2ccc(N=Nc3ccc4c(S(=O)(=O)O)cc(S(=O)(=O)O)c(N)c4c3O)c(OC)c2)ccc1N=Nc1ccc2c(S(=O)(=O)O)cc(S(=O)(=O)O)c(N)c2c1O,7.1µM*,nt,nt,nt,nt,nt
O=C(O)c1cccc(NC(=S)N/N=C/c2ccccc2OCc2ccc(Br)cc2)c1,?,?,-4,-2,50µM*,50µM*
CCNC(=O)C1(C)CCN(Cc2noc(-c3c(C)noc3C)n2)C1 (stereo not given),nt,nt,1,3,nt,nt
CN(C)c1cc[n+](CC(=O)Nc2ccccc2C(F)(F)F)cc1,-1%[0.501 µM],31%,5,-1,4%,-5%
COC(=O)c1ccccc1NC(=O)COC(=O)CSc1nnc(N)s1,28µM*,25%,nt,3,-4%,-23%
O=C1Cc2cc([N+](=O)[O-])ccc2N1c1c(Cl)cccc1Cl,10%,-19%,-4,-25,?,?
COc1cccc(CNC(=O)C2CCC(CNS(=O)(=O)c3ccc(Br)s3)CC2)c1 (stereo not given),-4%[59 µM],25%,nt,nt,-2%,-25%
COc1ccc(C2(CNC(=O)c3cccc([N+](=O)[O-])c3)CCOCC2)cc1,-11%,11%,0,-1,-6%,-4%
Cc1cccc(OCCSc2nnc(-c3ccoc3C)n2C)c1,?,27%,5,-4,-33%,-16%
CC(NC(=O)c1ccccc1)c1nc2ccccc2n1Cc1ccccc1F (stereo not given),50µM*,nt,nt,nt,-35%[57.1 µM],nt
Cc1nc(CN2CCN(S(=O)(=O)c3c(Cl)cc(Br)cc3Cl)CC2)cs1,22µM*,0%,1,-13,79µM*,35µM*
CN(C)CCCN(C(=O)c1ccc2c(c1)OCCO2)c1nc2ccccc2s1,-36%[59 µM],22%[57 µM],nt,nt,-2%,-24%
COc1ccc(CCNC(=O)c2cnc3sc(N4CCOCC4)nn3c2=O)cc1OC,-2%[59 µM],17%,nt,nt,1%,-5%
COc1nc(N)nc(NC(=O)c2cccs2)c1N=O,nt,14%,-12,-6,nt,28µM*
CSC1CCCCC1(O)CSc1nc2c(cc1C#N)CCCC2 (stereo not given),2.5µM*,?,0,-5,3%,20µM*
O=C(Cc1cccs1)N(c1ccc(Br)cc1)C1C=CS(=O)(=O)C1 (stereo not given),3%,-5%,7,16,-16%,20µM*
COc1ccc(C)cc1Nc1nc2c(S(=O)(=O)c3cccc(Cl)c3)nnn2c2ccsc12,-7%[59 µM],37%,nt,nt,-11%,-14%
S=C(Nc1ccc2nsnc2c1)N1CCCCC1,16µM*,-1%,-30,90,0%,-5%
COc1cc2sc(-c3ccccc3OC)c(-c3ccc(OCCN4CCCCC4)cc3)c2cc1OC,nt,?,-5,?,nt,28µM*
CC(=O)N1N=C(c2cccc([N+](=O)[O-])c2)OC1c1ccc(Cl)cc1Cl (stereo not given),-24%,-19%,?,?,?,?
Cc1cc(N2C(=O)C3C4CCC(C4)C3C2=O)no1 (stereo not given),11%,26%,-3,4,-2%,-6%
SMILES,G9a inh,HP1b chromo inh,CtBP-E1A inh,Six1-Eya2 blk,BAZ2B block,JMJD2A Tudor inh
O=C1CC(Cc2ccccc2)C(=O)N1Cc1ccco1 (stereo not given),45µM*,16%,2,-2,-33%,-20%
O=C1CCc2cc(S(=O)(=O)Nc3ccc(Cl)c(Cl)c3)c(F)cc2N1,nt,nt,nt,nt,nt,-29%
COC(=O)c1ccc(NC(=O)CCS(=O)(=O)c2ccc(C)cc2)cc1,14%,26%,nt,0,7%,-7%
CCCCN(Cc1ccccc1)C1CCN(Cc2ccccc2)CC1,nt,20%,-3,-10,1%,-6%
O=C(Nc1ncccc1O)c1ccc(OCC2CCCO2)cc1 (stereo not given),-8%,39%,-16,-8,79µM*,-24%
O=[N+]([O-])c1ccc(N2CCN(S(=O)(=O)c3ccccc3)CC2)cc1NCCN1CCOCC1,20µM*,-3%,0,19,-31%,-33%
Cc1cc(C)nc(NC(=O)C2c3ccccc3Oc3ccccc32)n1,50µM*,52%,-4,-3,-1%,-1%
O=C1CCCN2N=C(SCC(=O)Nc3ccc(OC(F)(F)F)cc3)SC2=N1,5%,8%,0,-18,-1%,-11%
COc1ccc(C2/C=C\CN(C(=O)C3CCCC3)C(C)C(=O)N2Cc2ccc(F)cc2)cc1 (stereo not given),nt,37%,nt,nt,nt,-19%
N#CN=c1snc(-c2ccccc2)n1-c1ccc(Br)cc1,nt,23%[57 µM],nt,nt,nt,-20%[57.1 µM]
Cn1c(N/N=C/c2ccccc2)nc2sc3c(c2c1=O)CCC3,-1%[59 µM],8%,?,-71*,-11%,?
CC(C)(C)NC(=O)C(=O)NNC(=O)c1cccc(F)c1,9%,2%,?,-21,?,10µM*
CCOc1ccc(NC(=O)CC2C(=O)N(c3ccc(Cl)cc3)C(=O)N2Cc2cccs2)cc1 (stereo not given),0%[59 µM],17%,nt,nt,-14%,-9%
Cc1c(NC(=O)C(=O)/C=C(/O)c2ccccc2)c(=O)n(-c2ccccc2)n1C,8.9µM*,14%,-3,0,50µM*,20µM*
CCc1ccc(NC(=O)CSc2nnc(-c3nonc3NC(C)=O)n2-c2ccccc2)cc1,-27%[59 µM],25%,nt,nt,-7%,-22%
Cn1ncc(S(=O)(=O)Cc2ccccc2)c(Br)c1=O,1.5µM*,nt,nt,nt,nt,nt
CCc1ccccc1NC(=O)c1ccc(F)c(S(=O)(=O)N2CCN(c3ccccc3OC)CC2)c1,-4%[59 µM],16%,nt,nt,-5%,-12%
